Only some compounds are listed: those with a hit (about 7% of all), similar ones and a draw of the others.
rCAG binder: r(CAG) repeat RNA binding | TO-PRO-1 dye displacement fluorescence | inhibition, % at 3 µM | hit rate 1.3% among 370,000;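 active = inhibition above the plate cutoff, the mean of all test compounds on that plate plus 3 SD, cut at about 35% in these data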;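 note: 0% = DMSO alone and 100% = 100 µM mitoxantrone as full dye displacement; higher means more dye released from RNA so lower well fluorescence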
AHR act: activators of human aryl hydrocarbon receptor | P35869 | activation, % at 5 µM | AHR-responsive luciferase reporter cells, luminescence | hit rate 2.5% among 320,000; in the data active = activation above about 47%;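 note: 0% = vehicle wells and 100% = reference agonist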
ADAM10 inh: ADAM10 inhibition, QFRET primary screen; inhibition, % at 7 µM; recombinant ADAM10, EDANS/DABCYL FRET peptide cleavage, 3 h; O14672; hit rate 0.62% among 370,000;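 active = inhibition above a per-campaign cutoff equal to the mean of compounds falling between control-based bounds plus 3 SD, cut at about 20% in these data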;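 note: 0% = DMSO wells while the 100% control is not disclosed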
proKLK7 act: activates the human kallikrein-7 zymogen; hit rate 0.9% among 370,000; activation, % at 7 µM; purified proKLK7, EDANS-DABCYL substrate fluorescence; 100% is mature enzyme control, 0% vehicle; P49862;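 active = activation above the mean of all tested compounds plus 3 SD, computed per campaign excluding outliers beyond control limits, cut at about 13% in these data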
GRIN3A LBD mod: NR3A (human) ligand-binding domain modulation | NR3A LBD differential scanning fluorimetry, Tm shift; 0% = protein alone, 100% = glycine-bound protein | Tm shift relative to glycine control, % at 25 µM | hit rate 2.5% among 340,000 | AID 1259313;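 active = melting temperature shift of at least 10% of the positive control shift, at one fixed dose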
ADAM17 inh: inhibits human ADAM17; P78536; recombinant ADAM17, EDANS/DABCYL FRET peptide cleavage; inhibition, % at 6.95 µM; hit rate 0.83% among 370,000; AID 720648;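 active = inhibition above the mean of compounds lying between control limits plus 3 SD, set per campaign, cut at about 8.5% in these data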;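 note: 0% = DMSO-only wells as the low control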
Target sequence (P78536 215-824 limits assumed): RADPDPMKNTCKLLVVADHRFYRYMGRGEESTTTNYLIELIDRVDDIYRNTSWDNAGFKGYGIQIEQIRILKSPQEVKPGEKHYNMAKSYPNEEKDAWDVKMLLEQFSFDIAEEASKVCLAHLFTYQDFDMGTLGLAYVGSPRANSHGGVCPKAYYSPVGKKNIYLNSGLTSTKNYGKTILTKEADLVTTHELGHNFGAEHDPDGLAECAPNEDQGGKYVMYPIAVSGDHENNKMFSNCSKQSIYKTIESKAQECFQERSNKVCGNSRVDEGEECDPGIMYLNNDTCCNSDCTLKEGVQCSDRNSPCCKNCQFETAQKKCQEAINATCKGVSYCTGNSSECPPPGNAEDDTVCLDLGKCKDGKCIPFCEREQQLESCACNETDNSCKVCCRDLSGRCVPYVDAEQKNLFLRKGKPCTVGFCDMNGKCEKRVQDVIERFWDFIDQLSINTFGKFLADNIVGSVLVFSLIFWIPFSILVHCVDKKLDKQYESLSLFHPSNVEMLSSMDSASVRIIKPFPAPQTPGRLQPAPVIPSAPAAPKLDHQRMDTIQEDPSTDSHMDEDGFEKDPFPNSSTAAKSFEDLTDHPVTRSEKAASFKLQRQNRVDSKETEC
rCAG bind conf: r(CAG) RNA repeat binding, confirmation. shares compounds with rCAG binder. TO-PRO-1 dye displacement fluorescence. inhibition, % at 3 µM. hit rate 70% among 4,300;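 active = inhibition above a per-plate cutoff, the mean inhibition of sample wells plus 3 SD, cut at about 35% in these data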;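 note: loss of TO-PRO-1 fluorescence as compound displaces dye from 1x1 AA loop RNA; 0% = DMSO only wells and 100% = 100 µM mitoxantrone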
dCAG dye counter: DNA CAG dye complex inhibition counter-screen; shares compounds with rCAG binder; d(CAG) DNA oligo TO-PRO-1 dye displacement, fluorescence; inhibition, % at 3 µM; hit rate 94% among 4,300;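 active = inhibition above its plate's cutoff, the mean test-well inhibition plus 3 SD, cut at about 4.8% in these data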;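 note: 0% = DNA dye mix with DMSO and 100% = 100 µM mitoxantrone; hits displace the dye from DNA and so lower well fluorescence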
* = called active by the depositor.

What do the screens show for `O=C(c1ccc(Cl)cc1)N1CCC(Oc2cccnc2)CC1`?
rCAG binder: 0; ADAM10 inh: -4; proKLK7 act: 0; ADAM17 inh: -3

How did CCCCCCCCN1C(=O)[C@@H](CC(=O)NCc2cccc(C(F)(F)F)c2)C[C@@]2(C(=O)OC)C1=C[C@H](COCc1ccccc1)O[C@@H]2C do in these assays?
rCAG binder: 5; ADAM10 inh: 8; proKLK7 act: 0; ADAM17 inh: 4

Results for O=C(CN(C(=O)CNC(=O)c1cccs1)c1ccc(F)cc1)NC1CCCCC1 ?
rCAG binder: -8; AHR act: -2; ADAM10 inh: -4; proKLK7 act: -1; GRIN3A LBD mod: 0; ADAM17 inh: -3

What do the screens show for `COCCN1Cc2cc(C(=O)OC)c3c(c2C1=O)c1ccccc1n3S(=O)(=O)c1ccc(OC)cc1`?
rCAG binder: 7; ADAM10 inh: -12; proKLK7 act: 0; ADAM17 inh: -1

What do the screens show for `O=S(=O)(c1cccs1)N1CCCc2nc(-c3ccc(F)cc3)ccc21`?
rCAG binder: 4; ADAM10 inh: 1; proKLK7 act: 0; ADAM17 inh: 4

What do the screens show for `CCN(c1ccc(C)cc1C)S(=O)(=O)c1nnc(NC(=O)c2ccco2)s1`?
rCAG binder: 59*; AHR act: -1; ADAM10 inh: -5; proKLK7 act: -1; GRIN3A LBD mod: 1; ADAM17 inh: 3; rCAG bind conf: 45*; dCAG dye counter: 14*

How did NC(=O)C1CCN(C(=O)c2ccc(Cl)c(NC(=O)c3cccs3)c2)CC1 do in these assays?
rCAG binder: 0; ADAM10 inh: -8; proKLK7 act: 1; ADAM17 inh: -1

What do the screens show for `C=CCOC(=O)C(C#N)c1nc2ccccc2nc1N1CCN(c2ccccc2OC)CC1` (stereo not given)?
rCAG binder: 5; AHR act: -1; ADAM10 inh: -18; proKLK7 act: -1; GRIN3A LBD mod: -7; ADAM17 inh: -11

How did COc1ccc(C(=O)N2C(=S)NC(=O)/C2=C\c2ccc(C)cc2)cc1 do in these assays?
rCAG binder: 64*; AHR act: 2; ADAM10 inh: 7; proKLK7 act: -1; GRIN3A LBD mod: 5; ADAM17 inh: 1; rCAG bind conf: 66*; dCAG dye counter: 31*

What do the screens show for `CCOc1ccc(Oc2ccc(NS(=O)(=O)c3ccc(CCC(=O)O)cc3)cc2)cc1`?
rCAG binder: 43*; ADAM10 inh: -16; proKLK7 act: 0; ADAM17 inh: -2; rCAG bind conf: 38*; dCAG dye counter: 11*

How did CC(C)(C)C(=O)Nc1ccc(C(=O)Nc2cc(NC(=O)c3ccc(NC(=O)C(C)(C)C)cc3)cc(C(=O)O)c2)cc1 do in these assays?
rCAG binder: 44*; AHR act: 0; ADAM10 inh: 0; proKLK7 act: 0; GRIN3A LBD mod: -6; ADAM17 inh: -1; rCAG bind conf: 67*; dCAG dye counter: 30*

What do the screens show for `CCS(=O)(=O)C1=NN2C(=N)/C(=C\c3ccc(SCc4ccco4)o3)C(=O)N=C2S1`?
rCAG binder: 85*; ADAM10 inh: -2; proKLK7 act: 1; GRIN3A LBD mod: 6; ADAM17 inh: 0; rCAG bind conf: 89*; dCAG dye counter: 70*

How did CCC(C)N(C(=O)CNc1nnnn1-c1ccccc1)C(C)CC (stereo not given) do in these assays?
rCAG binder: -3; ADAM10 inh: -2; proKLK7 act: 0; ADAM17 inh: 0

Results for O=C(Cn1cc(COc2ccc(-n3cccc3)cc2)nn1)NS(=O)(=O)c1ccccc1C(F)(F)F ?
rCAG binder: 64*; ADAM10 inh: 10; proKLK7 act: 1; ADAM17 inh: 2; rCAG bind conf: 65*; dCAG dye counter: 18*

What do the screens show for `Cc1onc(-c2ccc(Cl)cc2)c1-c1ccn(S(=O)(=O)c2cccc(Cl)c2)n1`?
rCAG binder: 4; ADAM10 inh: 4; proKLK7 act: 0; ADAM17 inh: 5

What do the screens show for `Cc1cc(NS(=O)(=O)c2ccc(Nc3nc(-c4ccc(C)c(C)c4)cs3)cc2)no1`?
rCAG binder: 88*; AHR act: 0; ADAM10 inh: -2; proKLK7 act: 0; GRIN3A LBD mod: 16*; ADAM17 inh: -4; rCAG bind conf: 84*; dCAG dye counter: 55*

What do the screens show for `COC(=O)c1ccc(COc2ccccc2/C=C/C(=O)c2ccc(OCC(=O)O)cc2)cc1`?
rCAG binder: 56*; AHR act: 2; ADAM10 inh: -22; proKLK7 act: -9; GRIN3A LBD mod: -4; ADAM17 inh: -8; rCAG bind conf: 64*; dCAG dye counter: 24*

How did O=C(O)c1ccc(Nc2nc(-c3cc4ccccc4oc3=O)cs2)cc1O do in these assays?
rCAG binder: 72*; ADAM10 inh: -14; proKLK7 act: 0; GRIN3A LBD mod: 5; ADAM17 inh: -7; rCAG bind conf: 84*; dCAG dye counter: 48*

What do the screens show for `O=[N+]([O-])c1ccc(Cl)c(S(=O)(=O)Nc2cccc(-c3ccc(N4CCCC4)nn3)c2)c1`?
rCAG binder: 47*; AHR act: 0; ADAM10 inh: 1; proKLK7 act: 0; GRIN3A LBD mod: 16*; ADAM17 inh: 4; rCAG bind conf: 52*; dCAG dye counter: 18*

Results for COc1ccc(C2c3c(-c4ccccc4O)n[nH]c3C(=O)N2Cc2ccco2)cc1 (stereo not given) ?
rCAG binder: 10; AHR act: 9; ADAM10 inh: 16; proKLK7 act: 0; GRIN3A LBD mod: -9; ADAM17 inh: 8

What do the screens show for `Cc1occc1C(=O)N/N=C/c1ccccn1`?
rCAG binder: 0; AHR act: 8; ADAM10 inh: -3; proKLK7 act: 0; GRIN3A LBD mod: 1; ADAM17 inh: -2

How did CN(c1ccccc1)c1ccc(/C=C(\CCC(=O)O)c2nc3ccccc3s2)cc1[N+](=O)[O-] do in these assays?
rCAG binder: 71*; AHR act: 1; ADAM10 inh: 18; proKLK7 act: 0; GRIN3A LBD mod: 1; ADAM17 inh: 9.8*; rCAG bind conf: 78*; dCAG dye counter: 37*

How did CC(C)(C)c1ccc(CC(=O)N2CCC2(C)C(=O)NS(=O)(=O)c2cccc(OC(F)F)c2)cc1 (stereo not given) do in these assays?
rCAG binder: 52*; ADAM10 inh: -2; proKLK7 act: 0; ADAM17 inh: 2; rCAG bind conf: 41*; dCAG dye counter: 9.7*

How did COC(=O)c1ccc2c(=O)n(CCCCCC(=O)NC3CCCCC3)c(=O)[nH]c2c1 do in these assays?
rCAG binder: 1; ADAM10 inh: -30; proKLK7 act: -1; ADAM17 inh: -4

Screening data as filed in PubChem BioAssay.
